# Source: PubChem
# HCV inhibitor = qHTS Assay for Inhibitors of Hepatitis C Virus (HCV); Huh7.5.1 HCVcc-Cre infection, luciferase reporter, 44 h; Potency, µM (series often up to 41.8 µM), without a hit: at the top dose activity change, negative = inhibition, most hits filed as inhibitors; 340,000 compounds, 3.4% hits
#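 Seed cells (1,000/well) for 4 h; treat with compound and infect with HCVcc-Cre, moi about 0.5. Incubate 44 h, then detect luciferase activity.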
# AMA1 RON2 block = qHTS for Inhibitors of AMA1-RON; Towards Development of Antimalarial Drug Lead: Primary Screen. Potency, µM (highest dose often 58.2 µM), without a hit: at the top dose activity change, negative = inhibition, usual class: inhibitors. AlphaScreen AMA1-biotinylated RON2 peptide binding. 360,000 compounds, 0.2% hits. Plasmodium falciparum AMA1 (3D7) - RON2 peptide interaction;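 also: 0% = vehicle wells and -100% = peptide control; nearly all actives have a fitted effect of over 45% in size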
#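 AMA1 (3D7) with his tag at 25 nM final met compounds first, then biotinylated RON2 peptide at 25 nM; detection used donor plus acceptor beads, 10 µg/mL apiece, read by AlphaScreen after 30 min at room temperature.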
# Pf growth 48h = Primary qHTS for delayed death inhibitors of the malarial parasite plastid, 48 hour incubation; Potency, µM (series often up to 28.7 µM), without a hit: top-dose activity change, negative = inhibition, hits mostly inhibitors; AID 504832, 2011; P. falciparum luciferase growth in erythrocytes, 48 h; 310,000 compounds, 5.9% hits
#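 Erythrocytes infected with P. falciparum carrying an integrated firefly luciferase reporter (2% hematocrit, 0.1% parasitemia final) were exposed to compounds in RPMI 1640 with 0.5% Albumax at 37 C, 5% CO2. Growth inhibition was scored as reduced luminescence.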
# Pf growth 96h = Primary qHTS for delayed death inhibitors of the malarial parasite plastid, 96 hour incubation; P. falciparum luciferase reporter growth, 96 h; Potency, µM (top dose mostly 28.7 µM), without a hit: top-dose activity change, negative = inhibition, hits mostly inhibitors; 320,000 compounds, 6.9% hits; AID 504834, 2011
#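 Parasite growth measured via integrated firefly luciferase reporter in P. falciparum. Infected erythrocytes at 2% hematocrit, 0.05% parasitemia final were treated 96 hours at 37 C under 5% CO2, and luminescence was read.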
# The depositor's hits bear a star; ? = inconclusive; · = not tested or not shown; ! = repeats disagree; [ ] = remark or other dose. The list is not random: actives were taken first. Their share in the collection is about 11%. Calls follow the shape of the dose curve; as a rule, active = well fitted curve in the direction sought with a large enough effect; inconclusive = small, poorly fitted or top-dose-only effect, or another doubt; inactive = no such curve, though single readings can be large; an effect the other way counts as inactive or inconclusive. Unless noted, % is scaled to controls: 0 for no effect and ±100 for the full control effect; potency is read from the fitted curve at half-maximal effect.
SMILES,HCV inhibitor,AMA1 RON2 block,Pf growth 48h,Pf growth 96h
O=C(c1ccc(Cl)cc1)C1CCCN(Cc2ccc(Oc3ncccn3)cc2)C1 (stereo unspecified),11µM*,0%,-12%,?
CC(=O)OCC(=O)[C@@]1(O)CC[C@H]2[C@@H]3CCC4=CC(=O)C=C[C@]4(C)[C@H]3C(=O)C[C@@]21C,6%,3%,0%,-24%
CCOC(=O)C1CCN(C(=O)CCN2C(=O)C3C4C=CC(C4)C3C2=O)CC1 (stereo unspecified),13%,1%,28%,5.2µM*
COc1ccccc1N1CCN(C2CCCN(S(=O)(=O)c3ccc(C)cc3)C2)CC1 (stereo unspecified),?,-18%,-24%,-22%
Cc1cc(C(=O)COc2ccccc2Cl)c(C)n1-c1ccc2c(c1)OCO2,-24%,-23%,?,8.3µM*
CNc1nc(SC(C)C(=O)Nc2ccc(Cl)c(Cl)c2)nc(N2CCOCC2)n1 (stereo unspecified),?,15%,-5%,37%
C/C(=N\NC(=O)CSc1nc(C)[nH]c1[N+](=O)[O-])c1ccc(F)cc1,-5%,25%,4%,?
O=C(Nc1ccc2nc3n(c(=O)c2c1)CCCCC3)c1c(F)ccc([N+](=O)[O-])c1F,14µM*,-1%,?,?
CC(=O)[C@H]1[C@H]([C@H](O)[C@H](O)CO)O[C@](O)(C(=O)O)C[C@@H]1O,14%,4%,-9%,22%
CC1CCCCC1NC(=O)C1CCN(c2c3c(nc4ncnn24)CCC3)CC1 (stereo unspecified),?,-11%,9.3µM*,-8%
O=C(CN1C(=O)NC2(CCCC2)C1=O)Nc1nc(-c2ccc(F)c(F)c2)cs1,4µM*,4%,?,?
COCC1CCCN(C(=O)c2cc(COc3ccc4ncccc4c3)on2)C1 (stereo unspecified),1µM*,16%,-19%,?
COc1ccc(-c2cnc(OC(C)(C)C)nc2OC(C)(C)C)cc1OC,?,-2%,10µM*,·
CC(C)(C)NC(=O)C(c1ccco1)N(Cc1ccc2c(c1)OCO2)C(=O)c1snc(C(N)=O)c1N (stereo unspecified),-10%,-8%,-21%,9.3µM*
CCc1nc2ccccc2n1CC(=O)Nc1cc(C)on1,?,0%,54%,4.7µM*
COc1ccc(Oc2coc3cc(OC(=O)/C=C/c4ccccc4)ccc3c2=O)cc1,8%,-2%,18%,-8%
Cc1ccc(NC(=O)CCCCCNS(=O)(=O)c2ccc(C)cc2)cc1,?,1%[2.32 µM],?,12µM*
CC(C)C(=O)N1CCC2(CC1)Oc1ccc(F)cc1C(=O)C21CC(c2cccnc2)=NO1 (stereo unspecified),·,·,-12%,20%
CC(C)OCCCNC(=O)CN1C(=O)/C(=C/c2ccccc2)Sc2ccccc21,?,-10%,-17%,?
CC1CCN(CCCNC(=O)c2cc3c(Cl)nc4ccccc4c3s2)CC1,13µM*,-2%,?,9%
CN(CC(=O)Nc1cccc(F)c1)C(=O)/C=C/c1cn(Cc2ccccc2)nc1-c1cccnc1,?,1%,?,10µM*
Cc1ccc(NC(=O)COc2coc(CN3CCc4ccccc43)cc2=O)c(C)c1,?,-15%,?,-18%
COc1ccc(C(C)(O)c2nc(-c3ccccc3OC)cs2)cc1 (stereo unspecified),·,0%,·,·
COC(=O)c1ccc(C23CC4(C2)[C@H](CN(Cc2cccnc2)[C@@H]4c2ccccc2)C3c2ccc(C(F)(F)F)cc2)cc1 (stereo partly specified),-20%,1%,2.9µM*,3.3µM*
CCN(CC)S(=O)(=O)c1cccc(S(=O)(=O)c2cccc(S(=O)(=O)N(CC)CC)c2)c1,11µM*,14%,?,?
SMILES,HCV inhibitor,AMA1 RON2 block,Pf growth 48h,Pf growth 96h
CCCC[n+]1ccn(-c2nc3ccccc3nc2[N-]S(=O)(=O)c2cccs2)c1,17%,17%,?,5.9µM*
COc1ccc2[nH]c(=O)c(CN(Cc3cccs3)C(=S)Nc3cccc(C)c3)cc2c1,?,-9%,15µM*,?
COc1ccc(-n2c(SCC(=O)NCC3CCCO3)nc3c(c2=O)SC(C)C3)cc1 (stereo unspecified),11%,-13%,12µM*,?
Cc1ccc(CNC(=O)C2CCN(S(=O)(=O)c3c(C)noc3/C=C/c3ccco3)CC2)cc1,-18%,-6%,·,6.6µM*
COC(=O)[C@@H]1C[C@H]2CC[C@H](O)C[C@H]2N1Cc1ccc(-c2ccccc2)cc1,29%[8.37 µM],14%,15%,-4%
COc1cc(NC(=O)CN2C(=O)NC(C)(c3ccccc3)C2=O)c(C)cc1[N+](=O)[O-] (stereo unspecified),-13%,0%,?,12µM*
CCNC(=O)C1CCCN(C(=O)c2ccc(C#N)cc2)CC1 (stereo unspecified),·,-1%,·,·
C/C(Cn1cnc([N+](=O)[O-])n1)=N\NC(=O)c1ccccc1,5%,19%,40%,-1%
O=C(COC(=O)/C=C/c1ccc(F)cc1)Nc1ccc(S(=O)(=O)N2CCOCC2)cc1,6%,-4%[11.6 µM],·,·
O=C1OCCOC2CCCc3oc(C4=CCCCC4)c1c32 (stereo unspecified),·,-5%,·,·
CC(C)C(C)NC(=O)CN1C(=O)NC2(CCc3ccccc32)C1=O (stereo unspecified),21%,14%,-1%,23%
CC1Cc2nc(SCC(=O)N3CCN(c4ccccc4)CC3)n(CCc3ccccc3)c(=O)c2S1 (stereo unspecified),?,-24%,9.3µM*,?
CC(C)C(NC(=O)c1ccccc1F)C(=O)NCc1ccccc1 (stereo unspecified),12%,23%,3%,4%
CCC1(C)OC(=O)NN(c2ccc(C)cc2)C1(C)O (stereo unspecified),-15%,-1%,16%,12%
CCSc1nc2c(c(-c3ccc(C)o3)c1C#N)CCCC2,?,0%,-24%,-19%
CN1CCN(C(=S)c2cn(CCOc3ccccc3F)c3ccccc23)CC1,?,?,?,83%
O=C1NC(=O)C(=Cc2ccc3c(c2)OCO3)C(=O)N1,·,·,10%,9.3µM*
O=S(=O)(c1cccc(-c2csc(-c3cccnc3)n2)c1)N1CCCCC1,?,-4%,9.3µM*,55%
O=C(Cc1ccc(Cl)cc1)NNC(=O)C1CC=CCC1C(=O)O (stereo unspecified),·,·,0%,-16%
CCOc1ccccc1NC(=O)C(c1ccccc1)N1CCN(C(=O)c2ccco2)CC1 (stereo unspecified),?,-9%,9.3µM*,?
COc1cc(C(=O)NCC2CCCO2)ccc1OCc1ccc(Cl)cc1Cl (stereo unspecified),?,1%,12µM*,12µM*
c1ccc2sc(Sc3ncnc4sccc34)nc2c1,12%,5%,1.9µM*,0.74µM*
C/C(=N\NC(=O)c1ccc(OC2CCCC2)cc1)c1ccc(O)cc1,-28%,-6%,?,13µM*
COc1ccc(OC)c(NC(=O)COc2coc(CN3CCCc4ccccc43)cc2=O)c1,?,-4%,10µM*,?
N#C/C(=C\c1ccc(F)c(Cl)c1)S(=O)(=O)c1ccccn1,14%,1%,4%,15%
Cc1cc(C)n(-c2ccc(C(=O)Nc3ccc(S(=O)(=O)NCc4ccco4)cc3)cc2)n1,3.5µM*,-19%,13µM*,30%
